Source: PubChem BioAssay
Measured potencies and affinities stand elsewhere. Results filed as inconclusive are left out. Unmarked numbers belong to inactive results. Calls of active or inactive are those of the source. Unless noted, the rule behind the calls is not given here.

How the values were obtained:
[1] = cytotoxicity in PAX8-dependent RMG-1 cells, dose response, cell-based, cherry-pick (AID 687029;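 active = signal drop whose fitted half-maximal concentration is at most twice the top valid dose, in every test run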;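 note: cells exposed to compound for 96 hours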)
[2] = non-specific cell cytotoxicity, dose response, cytotoxicity control for PAX8 inhibitor project, plate reader, dry powder samples (AID 743021)
[3] = inhibitors of CMV-promoter luciferase reporter, dose response, counter-screen for Pax8 inhibitor project, cell-based, HEK293, luminescence, dry powder (AID 743020;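 active = signal-lowering compounds whose fitted half-maximal concentration is at or below twice the top tested dose in every run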;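 note: HEK293 cells stably expressing the CMV luciferase reporter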)
[4] = NIH:OVCAR-3 ovarian cancer cell cytotoxicity, dose response, PAX8 inhibitor project, plate reader, dry powder samples (AID 743044); settings: max activity: at 35 µM unless noted
[5] = A2780 ovarian cancer cell cytotoxicity, dose response, cytotoxicity control, plate reader, dry powder samples (AID 743046)

N#C[C@@H]1[C@H](c2ccc(C#Cc3ccc(F)cc3)cc2)[C@@H](CO)N1C(=O)Nc1ccc(F)cc1
outcome [1]: inactive | outcome [2]: inactive

O=C(NCCc1ccccc1)c1ccc2c(c1)OCCCO2
outcome [1]: inactive | outcome [3]: inactive | outcome [2]: inactive | outcome [4]: inactive | outcome [5]: inactive

CC(=O)NC(c1ccc(C(C)C)cc1)c1ccc2cccnc2c1O (configuration not stated)
outcome [1]: inactive | outcome [2]: inactive

COc1cccc2c1C(=O)c1c(O)c3c(c(O)c1C2=O)C[C@@](O)(C(=O)CO)C[C@@H]3O[C@H]1C[C@H](N)[C@H](O)[C@H](C)O1
outcome [1]: inactive | outcome [2]: inactive

CCOC(=O)c1ccc(NC(=O)Cn2ncc(Cl)c(Cl)c2=O)cc1
outcome [1]: inactive | outcome [2]: inactive

O=[N+]([O-])c1ccc(O)c(-c2cc(C(F)(F)F)nc(-c3ccccc3)n2)c1
outcome [1]: inactive | outcome [2]: inactive

O=C(NN=Cc1c(O)ccc2ccccc12)c1ccncc1
outcome [1]: inactive | outcome [2]: inactive

CCCc1ccc(C(=O)O/N=C(\N)c2ccccn2)cc1
outcome [1]: inactive | outcome [2]: inactive

O=C(C[C@@H]1C[C@H]2c3cc(NS(=O)(=O)c4ccc(F)cc4)ccc3O[C@H]2[C@H](CO)O1)NCc1ccc(-c2ccccc2)cc1
outcome [1]: inactive | outcome [2]: inactive

CC(=NNc1cc(C)c2ccccc2n1)c1ccccn1
outcome [1]: inactive | outcome [2]: inactive

CN1CCc2c(sc(NC(=O)c3ccc([N+](=O)[O-])o3)c2C(N)=O)C1
outcome [1]: inactive | outcome [2]: inactive

COc1cc(-c2c(-c3cc(OC)c(OC)c(OC)c3)noc2C)ccc1F
outcome [1]: inactive | outcome [2]: inactive

Cc1cccc(N(C)S(=O)(=O)c2ccc(-c3cnc(C4CC4)o3)cc2)c1
outcome [1]: inactive | outcome [2]: inactive

OC[C@H]1O[C@@H](n2cnc3c(NCc4ccco4)ncnc32)[C@H](O)[C@@H]1O
outcome [1]: inactive | outcome [2]: inactive

C=CC(=O)N1C/C(=C/c2ccc(F)cc2)C(=O)/C(=C\c2ccc(F)cc2)C1
outcome [1]: inactive | outcome [2]: inactive

CCCCC(=O)NC(c1ccccc1)c1ccc2cccnc2c1O (configuration not stated)
outcome [1]: inactive | outcome [2]: inactive

CC(C)(C)N(Cc1ccc2c(c1)OCO2)C(=O)/C=C\S(=O)c1ccccc1 (configuration not stated)
outcome [1]: inactive | outcome [2]: inactive

CC(=O)c1cc(NC(=O)c2cccc(C(F)(F)F)c2)c(=O)oc1C
outcome [1]: inactive | outcome [2]: inactive

CCCCCC(CC(=O)NO)C(=O)NC(C(=O)N1CCCC1CO)C(C)C (configuration not stated)
outcome [1]: inactive | outcome [2]: inactive

O=C(CCl)Nc1cc2[nH]c(=O)[nH]c2cc1Br
outcome [1]: inactive | outcome [2]: inactive

CN(/N=C/c1ccc(O)cc1O)c1nc(-c2ccccc2)cc(-c2ccccc2)n1
outcome [1]: inactive | outcome [2]: inactive

Cc1ccc(S(=O)(=O)N2CCCCC2)cc1NC(=O)Cn1ncc(Cl)c(Cl)c1=O
outcome [1]: inactive | outcome [2]: inactive

C[C@H]1O[C@@H](O[C@H]2[C@@H](O)C[C@H](O[C@H]3[C@@H](O)C[C@H](O[C@H]4CC[C@@]5(C)[C@H](CC[C@@H]6[C@@H]5C[C@@H](O)[C@]5(C)[C@@H](C7=CC(=O)OC7)CC[C@]65O)C4)O[C@@H]3C)O[C@@H]2C)C[C@H](O)[C@@H]1O
outcome [1]: inactive | outcome [2]: inactive

O=C(NC(Nc1nc2ccc([N+](=O)[O-])cc2s1)(C(F)(F)F)C(F)(F)F)c1ccccc1Cl
outcome [1]: inactive | outcome [2]: inactive

CC1=CC(C)(C)N2C(=O)C3(NCCc4c3[nH]c3ccccc43)c3cc(C)cc1c32 (configuration not stated)
outcome [1]: inactive | outcome [2]: inactive

O=C(Nc1cccc(C(F)(F)F)c1)Nc1ccc(N2CCCC2)c(S(=O)(=O)Nc2ccccc2Cl)c1
outcome [1]: inactive | outcome [2]: inactive

Cc1cccc(/C=C(\c2nc3ccccc3[nH]2)S(=O)(=O)c2ccccc2)c1
outcome [1]: inactive | outcome [2]: inactive

COc1cc2c(c(OC)c1OC)-c1ccc(SC)c(=O)cc1C(NC=O)CC2 (configuration not stated)
outcome [1]: inactive | outcome [2]: inactive

COc1ccc(OC)c(-c2nnc3n2N=C(c2ccc(OC)c(OC4CCCC4)c2)CS3)c1
outcome [1]: inactive | outcome [2]: inactive

COc1ccc(-n2ncc(Cl)c(Cl)c2=O)cc1
outcome [1]: inactive | outcome [2]: inactive

C=CCN1C(=O)/C(=C/c2ccc(OC(C)=O)c(OCC)c2[N+](=O)[O-])SC1=S
outcome [1]: inactive | outcome [2]: inactive

Oc1ccc(Cc2ccccc2)c2cccnc12
outcome [1]: inactive | outcome [2]: inactive

O=c1[nH]c(-c2ccccn2)nc2sc(-c3ccccc3)cc12
outcome [1]: inactive | outcome [2]: inactive

C[C@@H]1CN([C@@H](C)CO)C(=O)Cc2cc(NC(=O)Nc3ccc(C(F)(F)F)cc3)ccc2O[C@@H]1CN(C)S(=O)(=O)c1ccc(Cl)cc1
outcome [1]: inactive | outcome [2]: inactive

COc1ccc(-c2cnc3c(NC=O)cc(-c4cccc(NS(C)(=O)=O)c4)cn23)cc1OC
outcome [1]: inactive | outcome [2]: inactive

COc1cc2c(c(OC)c1OC)-c1ccc(OC)c(=O)cc1[C@@H](NC(C)=O)CC2
outcome [1]: inactive | outcome [2]: inactive

COc1cccc(/C=N/Nc2ccc([N+](=O)[O-])cn2)c1O
outcome [1]: inactive | outcome [2]: inactive

CCOC(=O)N1CCC(NC(=O)c2ccc3c(c2)N=C(C)c2c(C)ccc(C)c2S3)CC1
outcome [1]: inactive | outcome [2]: inactive

Cn1nnnc1Sc1ncnc2scc(-c3ccsc3)c12
outcome [1]: inactive | outcome [2]: inactive

COc1cc2c(c(OC)c1OC)-c1ccc(SC)c(=O)cc1C(NC(=O)C(F)(F)F)CC2 (configuration not stated)
outcome [1]: inactive | outcome [2]: inactive

COc1cc(CNc2ncnc3c2ncn3[C@H]2CN(Cc3ccc(-c4ccccc4)cc3)C[C@@H](CO)O2)cc(OC)c1OC
outcome [1]: inactive | outcome [2]: inactive

O=c1[nH]nnc2c1ncn2C1OC(CO)C(O)C1O (configuration not stated)
outcome [1]: inactive | outcome [2]: inactive

Cc1ccc(/C=N/NC(=O)COc2ccccc2-c2ccccc2)cc1
outcome [1]: inactive | outcome [2]: inactive

O=C(CCCN1C(=O)/C(=C/c2cccc(Br)c2)SC1=S)Nc1ccccn1
outcome [1]: inactive | outcome [2]: inactive

COc1ccc(-c2csc(NC(=O)c3ccccc3NS(=O)(=O)c3ccc(F)c(F)c3)n2)cc1
outcome [1]: inactive | outcome [2]: inactive

Cc1cccc2sc(N(CCCN(C)C)C(=O)CCS(=O)(=O)c3ccccc3)nc12
outcome [1]: inactive | outcome [2]: inactive

O=C(COC(=O)/C(=C/c1cccs1)c1cccs1)NC(c1ccccc1)c1ccccc1
outcome [1]: inactive | outcome [2]: inactive

O=C(NCCc1ccccc1F)c1ccc2c(c1)OCCO2
outcome [1]: inactive | outcome [2]: inactive

O=C(Nc1ccc(N2CCN(C(=O)c3cccs3)CC2)cc1)c1ccc([N+](=O)[O-])o1
outcome [1]: inactive | outcome [2]: inactive

CCN(CC)CCCNc1nc2ccccc2c2[nH]c3ccc(OC)cc3c12
outcome [1]: inactive | outcome [2]: inactive

O=c1ccc2ccccc2c2ccccc12
outcome [1]: inactive | outcome [2]: inactive

Cn1c(=O)[nH]c(=O)c2c1nc([N+](=O)[O-])n2Cc1ccccc1
outcome [1]: inactive | outcome [2]: inactive

COc1ccc2c(C)nc(Nc3nc(-c4ccccc4)cc(=O)[nH]3)nc2c1
outcome [1]: inactive | outcome [2]: inactive

COc1cccc2c1C(=O)c1c(O)c3c(c(O)c1C2=O)C[C@@](O)(C(C)=O)C[C@@H]3O[C@H]1C[C@H](N)[C@H](O)[C@H](C)O1
outcome [1]: inactive | outcome [2]: inactive

Cc1cc(-c2n[nH]c(=S)n2/N=C/C(Br)=C/c2ccccc2)n[nH]1
outcome [1]: inactive | outcome [2]: inactive

COc1ccc(NC(=O)C(=O)NCC2CCCN2S(=O)(=O)c2ccc(C)cc2)cc1 (configuration not stated)
outcome [1]: inactive | outcome [2]: inactive

CCOCC(=O)NC1CCc2cc(OC(=O)COCC)c(OC)c(OC)c2-c2ccc(SC)c(=O)cc21 (configuration not stated)
outcome [1]: inactive | outcome [2]: inactive
